Test results published in PubChem BioAssay.
Calls of active or inactive are those of the source.

What was measured:
[1] = system: PRMT1 (protein arginine N-methyltransferase 1); test: PRMT1 binders on small-molecule microarrays, primary screen, biochemical, small-molecule microarray, 635 nm fluorescence (AID 1088); settings: small-molecule microarray binding, higher = more signal;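 note: binding of Prmt1 protein to compounds spotted on small-molecule microarray slides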
[2] = yeast growth modulation, basal conditions, primary screen, YJM789 clinical isolate, OD600, 24 h (AID 1089);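 note: growth of clinical yeast isolate S. cerevisiae YJM 789 seeded 1000 cells per well; test concentration not given here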; settings: S. cerevisiae YJM789 growth, higher = more signal, called active from +8 up or from −8 down
[3] = fission yeast growth modulation, primary screen, strain 972, OD600, 24 h, no modulator (AID 1090);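 note: basal condition with compound alone and no growth modifier present; test concentration not given here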; settings: S. pombe 972 growth, higher = more signal, called active from +8 up or from −8 down
[4] = S. cerevisiae growth modulation with rapamycin, primary screen, strain BY4716, OD600, 96 h (AID 1091); settings: higher = more signal, called active from +8 up or from −8 down; note: test concentration not given here
[5] = target: Torsin-1A-interacting protein 2 (Homo sapiens) (UniProt Q8NFQ8); test: LULL1 binders on small-molecule microarray, primary screen, cell lysate, human LULL1 lysate, 635/667 nm fluorescence (AID 1092); settings: hLULL1 lysate binding, 635 nm fluorescence, higher = more signal;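 note: probe is lysate of COS7 cells overexpressing human LULL1; score merges per-feature 667 nm fluorescence with signal-to-noise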
Torsin-1A-interacting protein 2 (Homo sapiens), sequence (Q8NFQ8 whole entry, looked up): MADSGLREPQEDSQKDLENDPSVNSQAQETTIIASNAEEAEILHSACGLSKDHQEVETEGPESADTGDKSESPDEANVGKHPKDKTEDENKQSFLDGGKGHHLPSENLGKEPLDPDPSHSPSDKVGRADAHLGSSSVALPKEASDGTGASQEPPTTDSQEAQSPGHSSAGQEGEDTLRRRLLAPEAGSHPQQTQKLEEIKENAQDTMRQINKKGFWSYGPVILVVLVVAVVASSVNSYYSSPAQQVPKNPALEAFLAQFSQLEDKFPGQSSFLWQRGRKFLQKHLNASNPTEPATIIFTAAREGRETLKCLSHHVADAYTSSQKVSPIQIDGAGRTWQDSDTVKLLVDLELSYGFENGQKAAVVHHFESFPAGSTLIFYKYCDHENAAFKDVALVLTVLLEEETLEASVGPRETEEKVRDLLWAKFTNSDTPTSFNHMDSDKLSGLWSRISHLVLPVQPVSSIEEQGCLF

[6] = E. coli growth modulation, two-sided OD650, primary screen, E. coli filamentation project, strain DRC41, 24 h (AID 1093); settings: OD650, 24 h, higher = more signal, called active from +8 up or from −8 down;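 note: MC1000 strain lacking acrAB efflux and sulA so SOS filamentation is blocked; test concentration not given here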
[7] = small-molecule microarray binders of probe aLefty2, primary screen, biochemical, biotinylated probe, 635/667 nm fluorescence (AID 1094); settings: higher = more signal;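 note: score merges spot fluorescence near 667 nm with spot signal-to-noise ratio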
[8] = system: Noggin (protein binding on small-molecule microarray); test: Noggin binders on small-molecule microarray, primary screen, biochemical, 635/667 nm fluorescence (AID 1095); settings: 635 nm fluorescence, higher = more signal;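 note: score merges 667 nm feature fluorescence with signal to noise over triplicate slides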
[9] = target: Neurogenic locus notch homolog protein 3 (Homo sapiens) (UniProt Q9UM47); test: NOTCH3 binders on small-molecule microarray, primary screen, biochemical, 635/667 nm fluorescence (AID 1096); settings: NOTCH3 binding, 635 nm fluorescence, higher = more signal
Neurogenic locus notch homolog protein 3 (Homo sapiens), sequence (Q9UM47 whole entry, looked up): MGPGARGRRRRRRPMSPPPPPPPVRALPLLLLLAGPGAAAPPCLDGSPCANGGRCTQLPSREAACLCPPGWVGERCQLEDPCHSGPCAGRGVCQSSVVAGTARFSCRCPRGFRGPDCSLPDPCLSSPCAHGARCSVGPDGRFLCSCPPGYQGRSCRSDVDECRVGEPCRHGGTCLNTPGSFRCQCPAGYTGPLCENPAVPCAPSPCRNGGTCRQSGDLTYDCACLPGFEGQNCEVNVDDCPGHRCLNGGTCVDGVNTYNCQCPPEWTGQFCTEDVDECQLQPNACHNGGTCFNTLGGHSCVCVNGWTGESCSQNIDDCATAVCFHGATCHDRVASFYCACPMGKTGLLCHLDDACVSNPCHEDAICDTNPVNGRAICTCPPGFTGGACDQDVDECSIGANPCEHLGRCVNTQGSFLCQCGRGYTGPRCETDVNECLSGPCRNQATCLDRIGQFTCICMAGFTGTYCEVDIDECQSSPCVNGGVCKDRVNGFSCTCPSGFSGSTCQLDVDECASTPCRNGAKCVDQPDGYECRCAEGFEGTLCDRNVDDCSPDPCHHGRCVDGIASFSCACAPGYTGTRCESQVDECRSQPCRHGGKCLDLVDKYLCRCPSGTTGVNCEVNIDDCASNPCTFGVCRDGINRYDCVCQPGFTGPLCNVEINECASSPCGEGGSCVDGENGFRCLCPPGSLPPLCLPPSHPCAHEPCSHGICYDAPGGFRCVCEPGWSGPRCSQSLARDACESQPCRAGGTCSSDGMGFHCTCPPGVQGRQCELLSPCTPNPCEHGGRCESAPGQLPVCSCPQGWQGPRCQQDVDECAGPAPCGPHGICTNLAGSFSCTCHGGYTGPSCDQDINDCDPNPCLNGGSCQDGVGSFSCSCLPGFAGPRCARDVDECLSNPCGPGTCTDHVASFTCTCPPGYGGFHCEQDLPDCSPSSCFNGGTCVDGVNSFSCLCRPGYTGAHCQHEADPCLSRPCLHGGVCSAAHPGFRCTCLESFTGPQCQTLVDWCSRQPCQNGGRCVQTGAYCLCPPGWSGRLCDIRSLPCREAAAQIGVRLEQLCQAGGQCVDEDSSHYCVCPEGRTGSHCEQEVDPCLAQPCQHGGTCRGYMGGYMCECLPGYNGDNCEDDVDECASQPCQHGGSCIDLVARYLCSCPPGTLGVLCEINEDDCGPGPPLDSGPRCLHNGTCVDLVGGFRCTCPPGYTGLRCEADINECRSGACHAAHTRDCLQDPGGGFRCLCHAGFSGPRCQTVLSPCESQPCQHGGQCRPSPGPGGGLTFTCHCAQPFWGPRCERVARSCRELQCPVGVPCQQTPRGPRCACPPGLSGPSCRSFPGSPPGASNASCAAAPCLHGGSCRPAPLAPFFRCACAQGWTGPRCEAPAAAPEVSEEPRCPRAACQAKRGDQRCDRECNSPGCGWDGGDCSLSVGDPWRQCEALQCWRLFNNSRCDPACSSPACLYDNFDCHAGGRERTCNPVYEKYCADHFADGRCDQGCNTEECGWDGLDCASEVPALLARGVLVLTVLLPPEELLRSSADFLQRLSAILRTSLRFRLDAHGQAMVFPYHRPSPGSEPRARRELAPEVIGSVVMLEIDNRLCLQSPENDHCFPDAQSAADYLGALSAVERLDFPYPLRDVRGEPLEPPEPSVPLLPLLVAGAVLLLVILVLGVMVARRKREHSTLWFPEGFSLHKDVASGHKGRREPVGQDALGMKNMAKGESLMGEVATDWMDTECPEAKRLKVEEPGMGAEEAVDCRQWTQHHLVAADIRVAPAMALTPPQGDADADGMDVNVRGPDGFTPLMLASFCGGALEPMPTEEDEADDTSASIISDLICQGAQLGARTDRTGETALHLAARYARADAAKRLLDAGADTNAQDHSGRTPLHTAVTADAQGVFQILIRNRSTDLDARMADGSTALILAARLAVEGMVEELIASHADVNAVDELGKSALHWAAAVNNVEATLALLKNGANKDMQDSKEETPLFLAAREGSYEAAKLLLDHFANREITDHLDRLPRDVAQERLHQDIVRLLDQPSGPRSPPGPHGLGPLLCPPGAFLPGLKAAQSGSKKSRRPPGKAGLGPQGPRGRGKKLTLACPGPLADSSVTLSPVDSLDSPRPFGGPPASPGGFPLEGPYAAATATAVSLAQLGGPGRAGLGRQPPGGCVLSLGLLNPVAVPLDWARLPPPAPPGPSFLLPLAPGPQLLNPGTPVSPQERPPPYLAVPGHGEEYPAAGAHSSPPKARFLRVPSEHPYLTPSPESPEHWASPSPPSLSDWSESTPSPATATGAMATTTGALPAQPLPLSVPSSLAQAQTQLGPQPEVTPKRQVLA

[10] = small-molecule microarray binders of probe aEGFR, primary screen, biochemical, biotinylated probe, 635/667 nm fluorescence (AID 1097); settings: higher = more signal;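 note: probe is a biotinylated anti-EGFR antibody binding compounds printed on slides; score combines fluorescence near 667 nm and signal to noise of each spot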

| SMILES | composite z-score [1] | z-score [2] | z-score [3] | z-score [4] | composite z-score [5] | z-score [6] | composite z-score [7] | composite z-score [8] | composite z-score [9] | composite z-score [10] |
| --- | --- | --- | --- | --- | --- | --- | --- | --- | --- | --- |
| O=C1NC(=O)C2C1C=CC(C(O)c1c(F)cccc1Cl)N2Nc1ccccn1 (stereo not given) | 0.409 | 0.107 (inactive) | 0.983 (inactive) | 0.0515 (inactive) | -0.191 | -0.764 (inactive) | 0.21 | 0.148 | 0.01 | 0.213 |
| COC(=O)[C@@]1(Cc2ccc(OC)cc2)[C@H]2c3cc(C(=O)N(C)C)n(Cc4nc5ccccc5[nH]4)c3C[C@H]2CN1C(=O)c1ccccc1 | 0.777 | 0.591 (inactive) | 1.49 (inactive) | 6.95 (inactive) | 3.61 | -0.648 (inactive) | 0.3 | 0.493 | 1.02 | 0.329 |
| COc1ccc(C(O)C2C=CC3C(=O)N(C)C(=O)C3N2N2CCCCC2)cc1 (stereo not given) | 0.973 | -0.186 (inactive) | -0.275 (inactive) | -0.0667 (inactive) | 2.83 | -0.454 (inactive) | 0.311 | 0.158 | 0.871 | 0.0961 |
| Cc1ccc(S[C@]2(C(=O)NC3CC3)CC(=O)N(Cc3ccccc3Cl)[C@@H]2c2ccc(CO)cc2I)cc1 | 1.54 | -0.362 (inactive) | -1.83 (inactive) | 0.67 (inactive) | 3.22 | 0.481 (inactive) | 0.0448 | 1.34 | 0.304 | -0.0238 |
| CC(C)(C)OC(=O)CC[C@@]1(C(=O)O)N=C(c2ccc(OCCCO)cc2)O[C@@H]1c1ccccc1 | 0.618 | 0.586 (inactive) | 1.24 (inactive) | 0.519 (inactive) | 3.55 | 0.0219 (inactive) | 0.021 | -0.423 | 0.183 | -0.0884 |
| COC(=O)[C@@]1(Cc2ccccc2)[C@H]2c3cc(C(=O)N4CCCC4)[nH]c3C[C@H]2CN1C(=O)c1ccccc1 | -1.74 | -0.202 (inactive) | 1.02 (inactive) | 0.0237 (inactive) | 3.51 | -0.156 (inactive) | 0.134 | -0.463 | -0.0434 | -0.122 |
| COCCOC(=O)N1C(=O)[C@@]2(c3cc(C#CC4=CCCCC4)ccc31)[C@H](c1ccc(O)cc1)N1[C@H](c3ccccc3)[C@H](c3ccccc3)OC(=O)[C@H]1[C@@H]2C(=O)Nc1nc2ccccc2s1 | 1.54 | 0.724 (inactive) | 0.0687 (inactive) | 0.801 (inactive) | 3.5 | -0.249 (inactive) | -0.141 | 0.824 | 1.04 | 0.178 |
| CCOC(=O)C[C@H]1[C@H](OC(=O)c2ccc(-c3ccccc3)cc2)[C@@H](NC(=O)c2ccc3ccccc3c2)c2cc(OCCCO)ccc2N1C(=O)c1ccc2ccccc2n1 | 1.15 | -0.72 (inactive) | -0.918 (inactive) | 0.592 (inactive) | 1.47 | -0.56 (inactive) | -0.0358 | 0.372 | 0.895 | 0.0167 |
| C[C@H]1C2=C3C(CC[C@H]4C(OCc5ccc(F)cc5C(F)(F)F)OC[C@](C)([C@@H]34)N(C(=O)OC(C)(C)C)C2)C2COC(=O)OCC21 (stereo not given in full) | 0.63 | -0.271 (inactive) | -1.22 (inactive) | 0.258 (inactive) | 3.52 | -1.4 (inactive) | 0.453 | -0.618 | 1.07 | -0.019 |
| C=CCC(OC(C)=O)[C@@H]1[C@@H](N(Cc2ccc(-c3ccccc3)cc2)C(=O)c2cccc3ccccc23)c2cc(OCCCO)ccc2N1C(=O)Cc1ccc2ccccc2c1 (stereo not given in full) | -0.419 | -0.554 (inactive) | -0.691 (inactive) | -0.311 (inactive) | 0.95 | 0.153 (inactive) | -0.0407 | 0.514 | -0.377 | -0.123 |
| C=C[C@@H](COC(C)=O)NS(=O)(=O)c1ccc(Br)cc1 | 0.317 | -0.952 (inactive) | -15.7 (active) | -1.36 (inactive) | 0.399 | -0.819 (inactive) | -0.176 | 0.516 | 0.269 | -0.157 |
| COc1ccccc1CN1C(=O)c2ccccc2[C@](Cc2ccccc2I)(C(=O)NC(C)C)[C@@H]1c1ccc(CO)cc1 | 1.53 | 0.188 (inactive) | 0.0889 (inactive) | 0.152 (inactive) | 2.05 | -1.01 (inactive) | -0.158 | 1.22 | 1.06 | 0.0583 |
| O=C1C[C@]2(c3ccc([N+](=O)[O-])cc3)C(=O)N(Cc3ccccc3)c3cc(CO)ccc3[C@H]2N1CC12CC3CC(CC(C3)C1)C2 | -0.404 | -0.251 (inactive) | 0.418 (inactive) | -1.23 (inactive) | 0.258 | 0.64 (inactive) | -0.477 | -1.43 | -1.94 | 0.0645 |
| CCOC(=O)[C@H]1C/C=C/C[C@H](C(=O)OCC)C(=O)O[C@H]2[C@@H](OC)O[C@H](CO)[C@@H](OC(=O)Nc3ccc(OC)cc3)[C@@H]2OC1=O | 1.49 | 1.04 (inactive) | -0.0368 (inactive) | 3.56 (inactive) | 2.03 | 1.3 (inactive) | 0.217 | 0.713 | 1.09 | -0.0737 |
| CO[C@H]1O[C@H](CO)[C@@H](OC(=O)Nc2ccc(Oc3ccccc3)cc2)[C@H](OC(=O)Nc2ccccc2-c2ccccc2)[C@@H]1OC(=O)Nc1ccccc1-c1ccccc1 | 1.54 | 1.96 (inactive) | 0.592 (inactive) | 0.974 (inactive) | 2.72 | 1.39 (inactive) | 0.143 | 0.156 | 1.12 | 0.425 |
| COCCOC(=O)N1C(=O)[C@@]2(c3cc(C#CCNC(N)=O)ccc31)[C@H](C(=O)N1CCCCCCC1)[C@H]1C(=O)O[C@H](c3ccccc3)[C@H](c3ccccc3)N1[C@@H]2c1ccc(O)cc1 | 1.41 | 0.355 (inactive) | -0.216 (inactive) | 0.903 (inactive) | 1.66 | 0.0623 (inactive) | 0.111 | 1.46 | 1.08 | -0.0381 |
| CC(C)C(O)C1C=CC2C(=O)N(C)C(=O)C2N1N(c1ccccc1)c1ccccc1 (stereo not given) | -2.15 | 1.01 (inactive) | 1.55 (inactive) | 1.5 (inactive) | 2.17 | -0.573 (inactive) | 0.0443 | -0.306 | -0.853 | 0.102 |
| CCOC(=O)C[C@H]1[C@H](OC(=O)c2ccc(-c3ccccc3)cc2)[C@@H](NC(=O)C2CCCCC2)c2cc(OCCCO)ccc2N1C(=O)c1ccccc1 | 0.5 | 0.285 (inactive) | 0.881 (inactive) | 1.29 (inactive) | 1.44 | -0.964 (inactive) | -0.13 | 0.714 | 0.855 | -0.113 |
| C=CCNC(=O)[C@@H]1[C@H]2C(=O)O[C@H](c3ccccc3)[C@H](c3ccccc3)N2[C@H](c2ccccc2OCCO)[C@@]12C(=O)N(C(=O)OCCOC)c1ccc(C#CC3=CCCCC3)cc12 | 1.54 | 0.363 (inactive) | -0.0834 (inactive) | 3.14 (inactive) | 2.31 | 0.906 (inactive) | -0.205 | 1.34 | 1.15 | -0.0435 |
| C=C(/C(=C/C[C@@H](OC(=O)c1ccncc1)c1ccc(OCCO)cc1)c1cc(C(=O)OC)ccc1OC)C(C)C | 1.48 | 0.412 (inactive) | 0.252 (inactive) | 0.339 (inactive) | 1.32 | 0.681 (inactive) | -0.317 | 0.89 | 1.1 | -0.0509 |
| COc1c(C)cc(-c2cc3c(c(-c4ccccc4)n2)[Si](C(C)C)(C(C)C)OC3)cc1C | -0.267 | 0.105 (inactive) | -0.747 (inactive) | -0.275 (inactive) | -0.495 | 0.346 (inactive) | 0.0008 | -0.24 | -0.263 | -0.0262 |
| C=CC[C@@]12N=C(c3ccc(OCCCO)cc3)O[C@@H]1c1ccccc1N(CCS(=O)(=O)c1ccccc1)C2=O | 1.55 | -0.484 (inactive) | -1.56 (inactive) | 0.793 (inactive) | 2.34 | 1.45 (inactive) | -0.291 | 1.28 | 1.13 | 0.0153 |
| Cc1c(NC(=O)/C(C#N)=C/C=C/c2ccccc2[N+](=O)[O-])c(=O)n(-c2ccccc2)n1C | 0.454 | 0.218 (inactive) | -0.322 (inactive) | 0.477 (inactive) | 1.85 | 1.02 (inactive) | -0.0124 | 0.148 | 0.945 | -0.0043 |
| C=C(CCCC)C(=O)CC[C@@H](OC(=O)c1cccnc1)c1ccccc1OCCO | 1.31 | -0.765 (inactive) | -1.37 (inactive) | -0.24 (inactive) | 0.178 | 0.22 (inactive) | 0.0166 | 0.836 | 0.144 | -0.0565 |
| CCCc1cccc(=O)o1 | 0.804 | -0.91 (inactive) | 0.641 (inactive) | -0.467 (inactive) | 1.17 | -0.454 (inactive) | -0.0475 | 0.614 | 0.363 | 0.0276 |
| COC(=O)[C@@]1(Cc2ccccc2)[C@H]2c3cc(C(=O)N4CCCC4)n(Cc4cc(F)cc5c4OCOC5)c3C[C@H]2CN1C(=O)c1ccccc1 | -0.149 | 1.33 (inactive) | 1.17 (inactive) | 0.509 (inactive) | 3.29 | -0.542 (inactive) | 0.331 | -0.584 | 0.924 | 0.115 |
| CCN(CC)c1ccc(N2CC=CC34O[C@@H]5/C=C\CCC(C)OC(=O)C5[C@H]3C(=O)N(CCO)[C@@H]4C2=O)cc1 (stereo not given in full) | 1.2 | -1.27 (inactive) | -2.02 (inactive) | -0.806 (inactive) | 3.17 | 0.565 (inactive) | -0.134 | -0.563 | 0.0541 | -0.203 |
| CCOc1cc(C(O)C2C=CC3C(=O)N(C4CCCCC4)C(=O)C3N2Nc2ccc(OC)cc2)ccc1O (stereo not given) | 1.17 | -0.344 (inactive) | -0.118 (inactive) | -0.129 (inactive) | 3.21 | -0.0874 (inactive) | 0.0252 | 0.163 | 1.05 | 0.0295 |
